CYP2C19 inhib: blockers of cytochrome P450 2C19 activity – biochemical, luminescence, ADME assay, primary screen | P33261 | CYP2C19 Supersomes, luciferin-H EGE luminescence, 30 min | inhibition, % at 5 µM | 96,000 tested, 21% active | AID 778, 2007;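 active means CYP2C19 inhibition above a set limit at 5 µM in the primary screen, cut at about 50% in these data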;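 further: plate controls were negative control wells for no effect and 2.5 mM tranylcypromine positive control for full effect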
Target sequence (P33261 whole entry, looked up): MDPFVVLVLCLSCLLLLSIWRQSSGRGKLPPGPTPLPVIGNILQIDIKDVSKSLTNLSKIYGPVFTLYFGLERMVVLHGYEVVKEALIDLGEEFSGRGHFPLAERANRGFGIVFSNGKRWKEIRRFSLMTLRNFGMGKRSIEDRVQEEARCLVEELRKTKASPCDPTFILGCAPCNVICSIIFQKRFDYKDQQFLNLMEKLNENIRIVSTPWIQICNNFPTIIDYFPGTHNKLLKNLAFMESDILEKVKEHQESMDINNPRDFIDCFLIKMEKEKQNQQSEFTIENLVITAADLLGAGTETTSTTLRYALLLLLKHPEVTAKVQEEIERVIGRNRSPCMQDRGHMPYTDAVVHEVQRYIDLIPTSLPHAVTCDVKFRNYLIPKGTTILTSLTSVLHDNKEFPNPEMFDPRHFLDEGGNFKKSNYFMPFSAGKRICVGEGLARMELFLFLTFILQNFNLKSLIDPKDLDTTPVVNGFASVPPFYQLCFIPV
MRP resist rev: reversal of MRP1-mediated doxorubicin resistance, primary screen, H69AR cells, doxorubicin co-treatment | H69AR cells + 2 uM doxorubicin, CellTiter-Glo, 72 h | differential viability (reversal), % at 10 µM | 85,000 tested, 0.04% active | AID 602, 2007;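 active means viability drop by adding the cancer drug above about 55%, with treated viability meeting a 40% cutoff, limit read from the data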;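 further: viability without doxorubicin minus viability with 2 µM doxorubicin for each compound; larger differential means the compound sensitizes cells more to doxorubicin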
CYP2C9 inhib: blockers of cytochrome P450 2C9 activity – biochemical, luminescence, ADME assay, primary screen; 96,000 tested, 20% active; inhibition, % at 5 µM; CYP2C9 Supersomes, luciferin-H conversion; P11712;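 active means blocking of liver enzyme CYP2C9 beyond about 50% at 5 µM, limit read from the data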
CYP2C9 act: human CYP2C9 activators, primary screen, biochemical, luminescence. recombinant CYP2C9, luciferin-H conversion; hits give high values; factor 1 = untreated enzyme, 0 = blocked. activation factor at 5 µM. 96,000 tested, 1.4% active. AID 1024, 2008;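 active means activation factor of 2 or more for CYP2C9 at a 5 µM dose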;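 further: 0 = sulfaphenazole-blocked wells and 1 = vehicle-only wells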
CYP2C19 act: human CYP2C19 activators, primary screen, biochemical, luminescence. recombinant CYP2C19, luciferin-H EGE luminescence; hits give high values; 0 = fully inhibited enzyme, 1 = untreated enzyme. activation factor at 5 µM. 96,000 tested, under 10 active. AID 1025, 2008;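 active means activation factor of at least 2 at 5 µM in the primary screen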;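 further: 0 = wells with 2.5 mM tranylcypromine and 1 = vehicle-only wells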
MRP-1 activ: H69AR viability gain despite doxorubicin, primary screen, MRP-1 activator project, H69AR cells, CellTiter-Glo; viability rescue; viability increase, % at 10 µM; 140,000 tested, 0.61% active; AID 799, 2007;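 active means viability gain under doxorubicin at or above a set limit, the compound median plus 3 SD, cut at about 4.7% in these data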;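 further: MRP-1 overexpressing cells given doxorubicin 25 µM after compound pretreatment; 18-22 h compound pretreatment then 72 h with doxorubicin before readout; 0% = doxorubicin-only wells and 100% = vehicle-treated cells without doxorubicin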
* marks the source's active call; other numbers are inactive results. An excerpt weighted towards active compounds, which were near 21% of everything screened.

Screening O=C(CSCc1cccc(Br)c1)N/N=C/c1ccc2c(c1)OCO2 returned CYP2C19 inhib 12, CYP2C9 inhib 55*, CYP2C9 act 0.4, CYP2C19 act 0.9 and MRP-1 activ -2.
Cc1nn(Cc2ccc(C(=O)Nc3nc4c(C)cccc4s3)o2)c(C)c1Br was read as CYP2C19 inhib 23, MRP resist rev 19, CYP2C9 inhib 31, CYP2C9 act 0.7, CYP2C19 act 0.8 and MRP-1 activ -2.
`O=C(Nc1ccc2c(c1)OCO2)C1CCN(S(=O)(=O)c2ccc3c(c2)OCCO3)CC1` gave CYP2C19 inhib -6, CYP2C9 inhib -25, CYP2C9 act 1.2, CYP2C19 act 1.1 and MRP-1 activ -1.
Screening CCn1cc(S(=O)(=O)CC(=O)Nc2ccc3c(c2)OCCO3)c2ccccc21 returned CYP2C19 inhib 36, MRP resist rev -10, CYP2C9 inhib 70*, CYP2C9 act 0.3, CYP2C19 act 0.6 and MRP-1 activ 0.
For Cc1cccc2sc(NC(=O)C3c4ccccc4Oc4ccccc43)nc12 the results were CYP2C19 inhib 31, CYP2C9 inhib 80*, CYP2C9 act 0.2, CYP2C19 act 0.7 and MRP-1 activ -6.
CSc1cnc2c(N)nc(N(C)C)nc2n1 was read as MRP-1 activ -3.
Screening Cc1cc(Cl)c(S(=O)(=O)N2CCCCCC2)cc1OCC(=O)NC1CCCCC1 returned CYP2C19 inhib 90*, MRP resist rev -8, CYP2C9 inhib 89*, CYP2C9 act 0.1, CYP2C19 act 0.1 and MRP-1 activ -1.
CCC(=O)N1CCc2cc(S(=O)(=O)NC(CC(C)C)C(=O)N3CCc4ccccc43)ccc21 (configuration not stated) was read as CYP2C19 inhib 52*, MRP resist rev 4, CYP2C9 inhib 24, CYP2C9 act 0.8, CYP2C19 act 0.5 and MRP-1 activ -2.
For C=CCn1c(SCC(=O)Nc2c(C)n(C)n(-c3ccccc3)c2=O)nc2scc(-c3ccccc3)c2c1=O the results were CYP2C19 inhib 46, MRP resist rev -8, CYP2C9 inhib 83*, CYP2C9 act 0.2, CYP2C19 act 0.5 and MRP-1 activ -2.
COc1cc(/C=N/NC(N)=O)cc(Br)c1OCc1ccccc1C was read as CYP2C19 inhib -16, CYP2C9 inhib -4, CYP2C9 act 1, CYP2C19 act 1.2 and MRP-1 activ 0.
Cc1ccc2c(c1)N(CCCC(=O)NCc1ccc3c(c1)OCO3)C(=O)CO2 was read as MRP resist rev 14 and MRP-1 activ -3.
`O=C(CSc1nnnn1-c1cccc2c1CCCC2)N1CCOCC1` gave CYP2C19 inhib 20, MRP resist rev 24, CYP2C9 inhib -119, CYP2C9 act 2.2*, CYP2C19 act 0.8 and MRP-1 activ -3.
Screening COc1ccc(OCc2nc3c4cc(OC)c(OC)cc4nc(=S)n3[nH]2)cc1 returned MRP-1 activ -1.
For Clc1ccc(Cn2ncc3c(NCc4ccco4)ncnc32)c(Cl)c1 the results were CYP2C19 inhib 22, MRP resist rev -20, CYP2C9 inhib -180, CYP2C9 act 2.8*, CYP2C19 act 0.8 and MRP-1 activ -3.
`COc1nnc(-c2ccc(N3CCCCC3)c(NC(C)=O)c2)c2ccccc12` gave CYP2C19 inhib 54*, MRP resist rev 10, CYP2C9 inhib 66*, CYP2C9 act 0.3, CYP2C19 act 0.5 and MRP-1 activ -1.
For CCN(CC)C(=O)CSc1nc2ccccc2c(=O)n1-c1cccc(OC)c1 the results were CYP2C19 inhib 33, MRP resist rev -10, CYP2C9 inhib 71*, CYP2C9 act 0.3, CYP2C19 act 0.7 and MRP-1 activ -1.
`CCc1cc2c(=O)n(CC)c(SC(C)C(=O)Nc3c(C)n(C)n(-c4ccccc4)c3=O)nc2s1` (configuration not stated) gave CYP2C19 inhib 23, MRP resist rev -10, CYP2C9 inhib 46, CYP2C9 act 0.5, CYP2C19 act 0.8 and MRP-1 activ -4.
Screening CCN1CCN(C(c2ccc(OC)c(OC)c2)c2nnnn2C(C)(C)C)CC1 (configuration not stated) returned CYP2C19 inhib -13, MRP resist rev -7, CYP2C9 inhib -3, CYP2C9 act 1, CYP2C19 act 1.1 and MRP-1 activ -2.
For COc1ccc(-c2csc(NC(C)=O)n2)cc1OC the results were CYP2C19 inhib 68*, MRP resist rev -9, CYP2C9 inhib 65*, CYP2C9 act 0.4, CYP2C19 act 0.3 and MRP-1 activ 2.
Screening O=S(=O)(c1ccccc1)N1CCN(c2nnnn2-c2ccccc2)CC1 returned CYP2C19 inhib 51*, MRP resist rev 6, CYP2C9 inhib 21, CYP2C9 act 0.8, CYP2C19 act 0.5 and MRP-1 activ -2.
For Cn1nc([N+](=O)[O-])nc1Sc1nnc(-c2ccccc2)o1 the results were CYP2C19 inhib 19, MRP resist rev 1, CYP2C9 inhib 52*, CYP2C9 act 0.5, CYP2C19 act 0.8 and MRP-1 activ -5.
Screening COC(=O)C(NC(=O)c1ccccc1)(Nc1nccs1)C(F)(F)F (configuration not stated) returned CYP2C19 inhib 23, MRP resist rev 0, CYP2C9 inhib 23, CYP2C9 act 0.8, CYP2C19 act 0.8 and MRP-1 activ 0.
`CCOC(=O)C1CCN(C(=O)COc2ccc(S(=O)(=O)NC(C)(C)C)cc2)CC1` gave CYP2C19 inhib 2, MRP resist rev -8, CYP2C9 inhib 19, CYP2C9 act 0.8, CYP2C19 act 1 and MRP-1 activ -1.
For Cc1nc2ccccc2nc1OCC(=O)Nc1cc(C(F)(F)F)ccc1N1CCOCC1 the results were CYP2C19 inhib 7, MRP resist rev 16, CYP2C9 inhib 34, CYP2C9 act 0.7, CYP2C19 act 0.9 and MRP-1 activ -1.
For CC1(C)Cc2c(C#N)c(NCCCO)nc(-c3ccccc3)c2CO1 the results were CYP2C19 inhib 21, MRP resist rev -8, CYP2C9 inhib 61*, CYP2C9 act 0.4, CYP2C19 act 0.8 and MRP-1 activ -2.
CCN=C(NCC)SC1CC(=O)N(c2ccc(OC)cc2)C1=O (configuration not stated) was read as CYP2C19 inhib 70*, MRP resist rev -1, CYP2C9 inhib -2, CYP2C9 act 1, CYP2C19 act 0.3 and MRP-1 activ 1.
Cc1cccc2cc(CN(CCN3CCOCC3)C(=O)Nc3ccccc3F)c(=O)[nH]c12 was read as MRP-1 activ -3.
Cc1noc(C)c1COc1cccc(C(=O)NCc2ccccc2Cl)c1 was read as CYP2C19 inhib 58*, MRP resist rev 6, CYP2C9 inhib 53*, CYP2C9 act 0.5, CYP2C19 act 0.4 and MRP-1 activ 0.
`CCN(c1ccccc1)S(=O)(=O)c1ccc(C(=O)Nc2nnc(COC)o2)cc1` gave CYP2C19 inhib -8, MRP resist rev -25, CYP2C9 inhib 70*, CYP2C9 act 0.3, CYP2C19 act 1.1 and MRP-1 activ -5.

High-throughput results deposited in PubChem by several laboratories.
